Assay outcomes deposited in PubChem by National Center for Advancing Translational Sciences (NCATS).
A selection: hits, their analogues and other compounds. The true share with any hit is near 0.72%.
ASM inhibitor: Inhibitors of Secretory Acid Sphingomyelinase (S-ASM): qHTS | placental ASM, HMU-PC fluorogenic substrate, 60 min | 340,000 compounds, 0.006% hits | Potency, µM (titrated, usually from 57.5 µM), usual class: inhibitors | Sphingomyelin phosphodiesterase (Homo sapiens), P17405
Target sequence (P17405 47-631 limits assumed): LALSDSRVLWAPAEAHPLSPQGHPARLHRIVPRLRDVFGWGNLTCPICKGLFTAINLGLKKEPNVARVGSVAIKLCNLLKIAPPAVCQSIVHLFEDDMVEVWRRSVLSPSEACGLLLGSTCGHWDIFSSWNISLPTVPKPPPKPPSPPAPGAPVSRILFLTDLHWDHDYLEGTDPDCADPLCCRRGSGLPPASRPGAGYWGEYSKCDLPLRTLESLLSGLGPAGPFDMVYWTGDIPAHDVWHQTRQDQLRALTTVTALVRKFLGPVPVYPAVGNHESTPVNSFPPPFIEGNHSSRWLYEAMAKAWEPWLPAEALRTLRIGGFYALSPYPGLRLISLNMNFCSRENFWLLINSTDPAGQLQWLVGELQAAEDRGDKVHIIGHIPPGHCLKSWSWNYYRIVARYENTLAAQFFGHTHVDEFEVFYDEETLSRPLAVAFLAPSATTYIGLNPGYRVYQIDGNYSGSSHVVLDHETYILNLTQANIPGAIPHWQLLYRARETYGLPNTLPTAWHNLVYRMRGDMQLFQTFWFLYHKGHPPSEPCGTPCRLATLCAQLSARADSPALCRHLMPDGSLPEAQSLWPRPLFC
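Fluorescence read-out (Ex 386 nm, Em 447 nm) after stopping the reaction at pH 10. Enzyme: ASM from human placenta; substrate HMU-PC0, 9 uM final; 60 min, 37 °C. Compound preincubation 10 min, ambient temperature.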
miR-21 act: qHTS Assay for Modulators of miRNAs and/orActivators of miR-21 | HeLa miR-21 FLuc reporter, luciferase, 48 h | Potency, µM (series often up to 38.3 µM), hits mostly activators | 340,000 tested, under 10 active | AID 2288, 2010;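 note: miR-21 action dims this reporter so a rising signal means less miR-21 action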
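HeLa cells stably expressing CMV-driven firefly luciferase with a downstream miR-21 binding sequence, endogenously expressing miR-21, were treated with titrations (up to about 40uM final) for 48 hours at 37 degree Celsius. Luciferase luminescence was read after lysis.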
Mito fusion act: qHTS Assay for Small Molecule Inhibitors of Mitochondrial Division or Activators of Mitochondrial Fusion; S. cerevisiae fusion-defective mutant growth rescue, CellTiterGlo 48 h; Potency, µM (titrated, usually from 46.1 µM), actives largely listed as activators; 320,000 compounds, 0.23% hits; AID 485298, 2010; note: nearly all actives have a fitted effect of over 45% in size
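S. cerevisiae fusion-defective temperature-sensitive mutants (e.g. fzo1-1, mgm1-5) grown 48 h at 37C in YPEG (ethanol/glycerol non-fermentable) medium with 23 nl compound per well; growth rescue read as CellTiterGlo luminescence.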
ERG-DNA inh: qHTS for Small Molecule Inhibitors of the ERG Ets/DNA interaction; Transcriptional regulator ERG (Homo sapiens), P11308; Potency, µM (doses to about 76.9 µM), usual class: inhibitors; AID 624246, 2012; 370,000 compounds, 0.028% hits; fluorescence polarization, His-ERG Ets domain / labelled DNA; active = well fitted inhibition curve with a large enough effect in the polarisation, with a control signal flat; inconclusive = small, poorly fitted or top-dose-only effect, or effect the other way, or a change in a side signal; inactive = no such curve, though single readings can be large or run the other way; the % refers to the polarisation;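 note: polarization taken with two DNA probes labelled with fluorescein and Texas red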
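His-tagged ERG Ets domain (1 uM in the protein solution; 300mM KCl, 50mM Tris-HCl, 1mM EDTA, 1mM DTT, pH 7.5) received compound, then a probe mix of 5 nM fluorescein-DNA and 100nM Texas-615-DNA. Fluorescence polarization was read for both dyes.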
RXFP1 antagonist: qHTS Assay for Antagonists of the Relaxin Receptor RXFP1. Relaxin receptor 1 (Homo sapiens), Q9HBX9. HEK293-RXFP1, relaxin-stimulated cAMP HTRF, 30 min; hits give low values. activity change, negative = inhibition, % at 57.5 µM. 350,000 compounds, 0.59% hits;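 active = activity change of -60% or lower, but not beyond a set lower limit; inconclusive = change between -60% and -40%, or beyond the set limit; inactive = change above -40%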
RXFP1 ag: qHTS Assay for Agonists of the Relaxin Receptor RXFP1; 370,000 compounds, 0.3% hits; Relaxin receptor 1 (Homo sapiens), Q9HBX9; Potency, µM (top dose mostly 57.5 µM), hits mostly activators; HEK293T-RXFP1 cAMP TR-FRET, 30 min; response scale: percent of porcine relaxin response, buffer zero; note: nearly all actives have a fitted effect of over 60% in size
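cAMP rise read by TR-FRET after 30 min, 37C compound exposure (up to 58 uM) in RXFP1-transfected HEK293 cells with Ro 20174 present. EC50 from Hill-equation fits, with 29 nM porcine relaxin as 100% and buffer as basal.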
Of the large screens only hits and unclear results are named; the others gave an inactive call; ! = not confirmed by another sample. Unless noted, calls come from the whole dose curve; as a rule, active = well fitted curve in the direction sought with a large enough effect; inconclusive = small, poorly fitted or top-dose-only effect, or another doubt; inactive = no such curve, though single readings can be large; an effect the other way counts as inactive or inconclusive.

Cc1oc2cc(Br)c(O)c(Br)c2c1-c1ccccc1	RXFP1 antagonist -100.6
CCCc1nn2c(=O)cc(COC(=O)c3ccccc3NC(=O)c3ccc(OCC)cc3)nc2s1	none (no result: ASM inhibitor, Mito fusion act)
O=C(Cn1cc(C(=O)C2CC2)c2ccccc21)Nc1ccc(Br)cc1	RXFP1 ag 20µM (no result: ASM inhibitor, Mito fusion act)
Cc1ccc(-c2n[nH]c(=S)c3ccccc23)cc1	none
Cc1cc(Br)cc2c1N(Cc1ccccc1OC(C)C)C(=O)C2=O	miR-21 act inconclusive (no result: ASM inhibitor, Mito fusion act)
COc1ccc(OC)c(NC(=O)CSc2nc(O)cc(=O)n2CC(C)C)c1	RXFP1 antagonist -80 (no result: miR-21 act, Mito fusion act, RXFP1 ag)
COc1ccc2[nH]c3c(=O)n(CCCCC(=O)N4CCC(C(N)=O)CC4)c(=S)[nH]c3c2c1	RXFP1 antagonist -95
CN=c1scc(-c2ccccc2F)n1/N=C/c1ccc(O)c(O)c1O	RXFP1 antagonist -64.9
CC[C@H](C)NC(=O)CCCCCn1c(=S)[nH]c2c([nH]c3ccc(OC)cc32)c1=O	RXFP1 antagonist -80
CN(Cc1ccccc1)C(=O)c1cc2c(s1)-c1ccc(Cl)cc1SC2	none (no result: ASM inhibitor, Mito fusion act)
Cc1ccc(C)c(N(C)C(=O)C2CCN(c3ncnc4c3nc3n4CCCCC3)CC2)c1	none (no result: ASM inhibitor, Mito fusion act)
COc1ccc(CC(=O)Nc2ccc(S(=O)(=O)Nc3onc(C)c3C)cc2)cc1OC	RXFP1 antagonist -113
CCOC(=O)c1sc(NC(=O)c2sccc2C)cc1C	none
O=C(c1[nH]c2ccccc2c1Sc1ccc(Cl)cc1)N1CCCCC1	none (no result: ASM inhibitor, Mito fusion act)
Cc1ccc(C)c(N(C)S(=O)(=O)c2ccc3[nH]cc(C(=O)NC4CCCC4)c(=O)c3c2)c1	RXFP1 antagonist inconclusive (no result: ASM inhibitor, Mito fusion act)
CN1C(C(=O)Nc2ccccn2)=C(O)c2ccccc2S1(=O)=O	Mito fusion act 16.4µM!
CO[C@@H]1[C@@H](OC2OC(C)C(OC3CC(C)(O)C(O)C(C)O3)C(N(C)C)C2O)[C@@H](CC=O)C[C@@H](C)[C@@H](OC2CCC(N(C)C)C(C)O2)/C=C/C=C/C[C@@H](C)OC(=O)C[C@H]1OC(C)=O (stereo partly specified)	none (no result: ASM inhibitor, miR-21 act, Mito fusion act, ERG-DNA inh, RXFP1 ag)
CC(C)c1noc(-c2ccccc2OCC(=O)Nc2cccc([N+](=O)[O-])c2)n1	none (no result: ASM inhibitor, Mito fusion act, RXFP1 antagonist)
CCOC(=O)c1c(-c2ccc(C)o2)csc1NC(=O)CN1CCOCC1	none
COc1cc(/C=C(\C#N)C(=O)Nc2ccccc2)ccc1OCCN1CCOCC1	none
COc1ccccc1S(=O)(=O)N(C)C[C@@H]1OCc2cnnn2CCCC(=O)N([C@@H](C)CO)C[C@@H]1C	none (no result: ASM inhibitor, miR-21 act, Mito fusion act, ERG-DNA inh, RXFP1 ag)
CCOc1ccc(CCNC(=O)CCCn2c(=O)c3cccn3c3cccnc32)cc1OCC	RXFP1 antagonist -96!, RXFP1 ag inconclusive
COc1ccc(NC(=O)Cn2cc(C(=O)C3CCCCC3)c3ccccc32)cc1	none (no result: ASM inhibitor, Mito fusion act)
COc1ccc(C(=O)NCC(=O)Nc2ccc(F)cc2)cc1OC	none
O=C(CN1N=C(C(F)(F)F)CC1(O)c1ccc([N+](=O)[O-])cc1)c1ccccc1 (stereo unspecified)	Mito fusion act 15.8µM
CCOC(=O)C1=C(CC)Nc2ccccc2N=C1NC(=O)CCNC(C)=O	RXFP1 antagonist -74.6
COC(=O)c1nn(-c2ccc(OC)cc2)c(=O)cc1O	Mito fusion act 1.6µM
CCOC(=O)c1cccc(NC(=O)Cn2ncc3c4ccccc4n(Cc4ccccc4)c3c2=O)c1	none (no result: ASM inhibitor, Mito fusion act)
CC1C(c2ccc3c(c2)OCO3)c2cc3c(cc2OC1N1CCOCC1)OCO3 (stereo unspecified)	RXFP1 antagonist -73 (no result: miR-21 act, Mito fusion act, ERG-DNA inh, RXFP1 ag)
COc1ccc(Oc2c(C(F)(F)F)oc3c(CN4CCCC(C)C4)c(O)ccc3c2=O)cc1 (stereo unspecified)	none (no result: ASM inhibitor, Mito fusion act)
CCCCC/C(C=O)=C\c1ccccc1	none (no result: ASM inhibitor, miR-21 act, Mito fusion act, ERG-DNA inh, RXFP1 ag)
COC(c1ccccc1)(c1ccccc1)[C@H](Oc1nc(C)cc(C)n1)C(=O)O	none (no result: ASM inhibitor, miR-21 act, Mito fusion act, ERG-DNA inh, RXFP1 ag)
